This note sets out measurements from PubChem BioAssay AID1893 (NMMLSC, 2009).

Molecules are shown by their SMILES. Out of some 5,900 compounds screened, about 120 (2%) were called active. These entries were drawn from the full list. Unmarked numbers belong to inactive results. Rule as the data show it: active = percent response mostly above about 71% (no sharp cut-off); inactive = mostly below about 38%.

The assay deals with MEKK2 (MAP3K2) mutant PB1 domain binding MEK5, human. Kind of assay: mutant MEKK2 PB1-MEK5 binding signal retest – biochemical, single concentration, multiplex bead flow cytometry, confirmation (AID 1893).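 Also: higher means compound restores mutant binding toward wildtype level.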 Particulars: Alexa488-MEK5 binding to MEKK2 mutant, at 10 µM, hits give high values.
Consider `CCN(CC)C(=O)CC(c1ccc2c(c1)OCO2)c1c(OC)cc(OC)c2c(-c3ccccc3)cc(=O)oc12` (stereo unspecified), for which the percent response is -4%.

`COc1ccc(CC(=O)N2N=C(C)CC2(O)C(F)(F)F)cc1` (stereo unspecified): the percent response was -3%.

Consider `O=C(Nc1ccn(Cc2ccccc2)n1)c1cccc(F)c1`, for which the percent response is -3%.

In the case of `CC1CN(C(=O)c2ccccc2NS(=O)(=O)c2cccc([N+](=O)[O-])c2)CC(C)O1` (stereo unspecified), the percent response is 0%.

`COC(=O)c1nc2n(n1)C(c1ccc([N+](=O)[O-])cc1)C(C(=O)Nc1ccc(Cl)cc1)=C(C)N2` (stereo unspecified): the percent response is 2%.

On to `CCN1CCN(c2ccc(S(=O)(=O)N3CCCCC3)cc2NC(=O)Cc2c(Cl)cccc2Cl)CC1`, for which the percent response is 20%.

For `COC(=O)CCc1sc(Nc2ccc(Br)cc2)nc1-c1ccc(OC)cc1`, the percent response was 9%.

As for `CCOc1ccc(C(c2c(C)[nH][nH]c2=O)c2c(C)[nH][nH]c2=O)cc1OCC`, the percent response was -3%.

With `CCc1ccc(-c2nn(-c3ccccc3)cc2CSC(=N)N)cc1`, the percent response is 68%.

Take `COc1cc(NC(=S)NCc2ccco2)c(OC)cc1Cl`: the percent response is 3%.

Turning to `O=C(NCCCN1CCCCCC1)c1ccc(N2CCCC2=O)cc1`, the percent response is 38%.

Turning to `Cc1ccc(C(=O)N/C(=C/c2ccco2)C(=O)NCCc2c[nH]c3ccccc23)cc1C`, the percent response was -4%.

On to `O=C(Cc1cccc2ccccc12)Nc1ccc2oc(-c3ccccc3)nc2c1`, for which the percent response is 10%.

`C[N+](C)(C)CCNC(=O)c1c(O)c2c([nH]c1=O)CCCC2`: the percent response is -3%.

For the compound `Clc1ccc(-c2nnc(SCc3nc4ccccc4s3)o2)cc1`, the percent response is -4%.

Regarding `COc1ccc(SC[C@H](Cc2ccccc2)N2CCN(CCc3ccccc3)CCC2=O)cc1`, the percent response is 16%.

As to `Cc1c(S(=O)(=O)NCc2ccccc2)c(=O)n(C)c(=O)n1C`, the percent response was 2%.

`CCOc1ccc(S(=O)(=O)NCCCn2ccnc2)cc1NC(C)=O`: the percent response was -6%.

For `Cn1c(SCc2nc3ccccc3s2)nnc1-c1ccc2c(c1)OCO2`, the percent response was 0%.

Consider `CCN1CCN(CCNC(=O)c2ccc(/C=C3/Sc4ccccc4N(Cc4cccc(C)c4)C3=O)cc2)CC1`, for which the percent response is 79% (active).

As to `O=C(NCCCN1CCN(c2ccc(F)cc2)CC1)Nc1ccc([N+](=O)[O-])cc1`, the percent response is 26%.

Consider `CCOC(=O)c1cc2occc2n1CC(=O)N1CCN(C(=O)c2ccco2)CC1`, for which the percent response was -10%.

Regarding `COc1cccc(OCC(=O)NNC(=O)c2cnccn2)c1`, the percent response is -1%.

As for `CC(C)C(=O)N1c2ccccc2NC2=C(C(=O)CCC2)C1c1ccc(N(C)C)cc1` (stereo unspecified), the percent response was 10%.

`O=C(O)/C=C\C(=O)Nc1ccc(OCc2ccccc2)cc1`: the percent response is -4%.

Turning to `COc1cc(C)nc(N2CCCC(C(=O)NCC(C)C)C2)n1` (stereo unspecified), the percent response was -2%.

As for `COc1ccc(S(=O)(=O)N2CN(CCc3ccc(OC)c(OC)c3)c3nc4ccccc4nc32)cc1`, the percent response was -4%.

For `Cn1c(=NC(=O)CSCC(=O)N2CCCCC2)sc2ccccc21`, the percent response was 8%.

As for `O=C(NC1CCN(Cc2ccccc2)CC1)c1ccc(Oc2cc(Cl)cc(Cl)c2)o1`, the percent response is 10%.

Regarding `CC(C)CC(=O)N1CCN(Cc2ccccc2Br)CC1`, the percent response was 3%.

In the case of `O=C(CCCO)N/N=C/c1cc(Br)ccc1O`, the percent response was -1%.

For `Cc1cccc(OCCNC(=O)CSc2ccc(C(F)(F)F)cc2[N+](=O)[O-])c1`, the percent response is 2%.

As to `COc1ccc(C(=O)C[n+]2ccc(C)cc2)cc1`, the percent response was 6%.

For `O=C(NCCC1=CCCCC1)c1ccc(Cl)c([N+](=O)[O-])c1`, the percent response is 5%.

As to `CN1CCN(/N=C/c2ccc(C#N)cc2)CC1`, the percent response was -4%.

Take `COC(=O)c1cc(NC(=O)c2cc(C(C)(C)C)nn2Cc2cccc(C)c2)ccc1N1CCOCC1`: the percent response was -5%.

`C[C@H]1CCC(=O)N([C@H](CSc2ccccc2)Cc2ccccc2)CC1`: the percent response is 8%.

For the compound `COc1cccc(Nc2ncccc2C(=O)O)c1`, the percent response was -5%.

With `Cc1no[n+]([O-])c1COc1ccccc1/C=C1\NC(=S)NC1=O`, the percent response was -5%.

As for `CCCCCCCCCCOC(=O)Cn1c(COc2ccc(C)cc2)[n+](C)c2ccccc21`, the percent response is 74% (active).

`COc1ccccc1CC(=O)Nc1ccc([N+](=O)[O-])cc1OC`: the percent response was 0%.

As for `CC(C)CC(=O)NC(=S)Nc1cc(C(=O)O)ccc1Cl`, the percent response is -1%.

Consider `CCOC(=O)Cc1csc(NC(=O)CSc2nc(C)cc(=O)[nH]2)n1`, for which the percent response is -5%.

For `CCOC(=O)/C(C#N)=C/c1ccc(OCC(=O)Nc2ccccc2)c(OC)c1`, the percent response is 1%.

As to `Cc1nn(-c2ccccc2)c(C)c1NC(=O)CCl`, the percent response is -2%.

Turning to `O=C(/C=C/Nc1ccccc1)c1cnc(-c2ccccc2)s1`, the percent response is 7%.

Consider `Cn1c2ccccc2c(=O)c2c(=O)n(Cc3ccco3)c(COc3ccccc3)nc21`, for which the percent response was -6%.

As for `COc1ccc(CCNC(=O)CSc2nnc3ccc(-c4ccncc4)nn23)cc1`, the percent response was 6%.

For the compound `O=C(CN1CCN(C(=O)c2ccco2)CC1)Nc1ccc(Cl)c(C(F)(F)F)c1`, the percent response is 7%.

`Cc1cccc(/C=N/NC(=O)CNc2cccc3ccccc23)n1`: the percent response is 5%.

Consider `CC(=O)Nc1ccc(N2CCOCC2)c(C(=O)Nc2cccc(C)c2)c1`, for which the percent response is 3%.

For `CN(C)CCCNC(=O)c1cc(C(=O)Cc2ccc(Cl)cc2)c[nH]1`, the percent response was 3%.

As for `CC(=O)N1CCN(S(=O)(=O)c2ccc(C)c([N+](=O)[O-])c2)C1C(C)C` (stereo unspecified), the percent response was -1%.

`Cc1ccc2c(c1)C1CN(C)CCC1N2S(=O)(=O)c1ccc(Oc2ccc([N+](=O)[O-])cc2)cc1` (stereo unspecified): the percent response was 61%.

Take `CCOc1ccc(S(=O)(=O)N(CC(=O)O)c2ccccc2)cc1`: the percent response was 1%.

Consider `COc1cc(Br)c(-c2sc(Nc3ccccc3)n[n+]2-c2ccccc2)cc1OC`, for which the percent response was 14%.

Turning to `C=CCN1C=C2C(=O)C(C)(OC(=O)CCc3ccccc3)C(=O)C=C2C=C1c1ccc(C#N)cc1` (stereo unspecified), the percent response is -1%.

With `CN(CC(=O)Nc1cccc(F)c1)CC(=O)Nc1cccc([N+](=O)[O-])c1`, the percent response is -3%.

On to `CN(C)c1ccc(/C=C2\NC(=S)N(Cc3ccccc3)C2=O)cc1`, for which the percent response was -10%.

`CCC(C)OC(=O)C(C)Oc1ccc(-c2ccccc2)cc1` (stereo unspecified): the percent response is 10%.

Take `Cc1cccc(-c2ncc(CN3CCC(CO)(CCCc4ccccc4)CC3)cn2)c1`: the percent response is 9%.

As to `CC(C)CC(=O)NC(=S)NCc1ccccc1`, the percent response is -3%.

Consider `Cc1cccc(OCC(O)CN2CCN(CCN3C(=O)c4cccc5cccc(c45)C3=O)CC2)c1C` (stereo unspecified), for which the percent response is 3%.

As to `CN1C(=O)/C(=C\c2ccc(-c3ccccc3)o2)SC1=S`, the percent response was -31%.

For the compound `COc1ccccc1NC(=S)N1CCN(c2ccc(F)cc2)CC1`, the percent response is -8%.

`O=c1[nH]c(=S)[nH]c2[nH]c(=S)[nH]c12`: the percent response was -2%.

Take `CN(C)CC(O)COc1ccc(C(C)(C)c2ccc(OCC(O)CN(C)C)cc2)cc1` (stereo unspecified): the percent response is 48%.

With `COC(=O)C1=NN(c2ccccc2)C2C(=O)N(c3ccccc3OC)C(=O)C12` (stereo unspecified), the percent response is -1%.

As to `FC(F)(F)c1nc(-c2ccccc2)ncc1-c1nnnn1-c1ccccc1`, the percent response was -6%.

For `COc1cc2c(cc1OC)CN(C(=O)c1ccc(S(=O)(=O)N3CCCCCC3)cc1)CC2`, the percent response is -1%.

For the compound `Cc1ccccc1C(=O)NNC(=O)CN1C(=O)c2ccccc2C1=O`, the percent response was -10%.

As to `Cn1ccc(=Nc2ccc(NC(=O)c3ccc(N=c4ccn(C)c5ccc([N+](=O)[O-])cc45)cc3)cc2)cc1`, the percent response was 28%.

Regarding `O=C(Nc1cccnc1)c1cc(Cl)ccc1Cl`, the percent response was 3%.

Regarding `CC(C)c1ccc(C(=O)NCCCc2ccccc2)cc1`, the percent response was -5%.

As to `O=C(OCC1O[C@@H](OC(=O)c2cc(O)c(O)c(O)c2)[C@@H](OC(=O)c2cc(O)c(O)c(O)c2)[C@@H](OC(=O)c2cc(O)c(O)c(O)c2)[C@@H]1OC(=O)c1cc(O)c(O)c(O)c1)c1cc(O)c(O)c(O)c1` (stereo partly specified), the percent response was -34%.

Take `COc1ccc(CCn2c(NN=C3CCCC3)nc3c2c(=O)[nH]c(=O)n3C)cc1`: the percent response is 3%.

`N=c1c2c(-c3ccccc3)c(-c3ccccc3)n(Cc3ccccc3)c2ncn1CCCO`: the percent response was 21%.

As to `COc1ccc(C2CC(=O)Nc3cc(C)c(C)cc32)c(OC)c1OC` (stereo unspecified), the percent response is 4%.

Regarding `Cc1ccc(C)c(CN2CCC(CNC(=O)Nc3ccc(C)c(F)c3)CC2)c1`, the percent response is 20%.

Consider `CCOC(=O)c1cc2c(nc1NC(=S)Nc1ccccc1)CC(C)(CC)OC2` (stereo unspecified), for which the percent response was -4%.

Regarding `COc1cccc(OC)c1C(=O)Nc1ccc(Cc2ccncc2)cc1`, the percent response was -2%.

With `Cc1ccc2c(C)c(C(=O)N3CCN(c4ccncc4)CC3)oc2c1C`, the percent response was 31%.

Take `COc1ccccc1N=C(C)C1=C(O)COC1=O`: the percent response was 7%.

With `Cc1nn(-c2ccccc2)c(NC(=O)c2cccs2)c(-c2ccc(Cl)cc2)c1=O`, the percent response is -4%.

Take `Cc1cnc(NC(=O)Cn2cnc3c2c(=O)n(C)c(=O)n3C)s1`: the percent response is -16%.

Take `Cc1cccn2c(=O)c(/C=C3\SC(=S)N(CC(C)C)C3=O)c(NCCCOC(C)C)nc12`: the percent response was -25%.

For `Cc1ccc(NC(=S)N(CCCN2CCCC2)Cc2cccn2Cc2ccc(Cl)cc2)cc1`, the percent response was 13%.

Consider `CC1CCN(C2=NC(=O)/C(=C/c3cn[nH]c3-c3ccccc3)S2)CC1`, for which the percent response was -9%.

For `Cc1ccccc1-c1ccc(Nc2ccc(C(=O)N3CCOCC3)cc2)nn1`, the percent response is 4%.

For the compound `c1ccc(CN2CCC(N=C3NN=C(c4ccc5c(c4)OCCO5)CS3)CC2)cc1`, the percent response is 52%.

With `CNC(=O)/C(=C\C=C\c1ccccc1)NC(=O)c1ccc([N+](=O)[O-])cc1`, the percent response is 7%.

Regarding `CCN(CC)CCOCCOc1ccc(Cl)c2ccccc12`, the percent response was 22%.

Turning to `Cc1ccc(N2C(=O)CC(N3CCSCC3)C2=O)c(C)c1` (stereo unspecified), the percent response is 2%.

`FC(F)(F)c1cccc(N/N=C/c2ccccc2)c1`: the percent response is 28%.

In the case of `Cc1cc(Cl)ccc1OCc1nc(-c2ccncc2)no1`, the percent response was -15%.

As for `O=C(O)/C(=C/c1cccnc1)NC(=O)c1ccccc1`, the percent response was 1%.

As to `C/C(=N\NC(=O)CNC(=O)C(c1ccccc1)c1ccccc1)c1ccc(C)cc1`, the percent response was 7%.

In the case of `O=C(CN1C(=O)c2cccnc2Oc2ccc(Cl)cc21)Nc1ccc(F)cc1`, the percent response is 1%.

As to `CCOC(=O)c1c(NC(=O)c2ccc(S(=O)(=O)N(C)CC3CCCO3)cc2)sc2c1CC(C)(C)NC2(C)C` (stereo unspecified), the percent response is 7%.

`COC(=O)c1c(NC(=O)COc2ccc(Cl)cc2Cl)sc2c1CC(C)(C)NC2(C)C`: the percent response is 36%.

In the case of `CCCCN1C(=O)/C(=C(/C#N)C(N)=O)c2ccccc21`, the percent response is -2%.

Take `N/C(=N\OS(=O)(=O)c1cccc([N+](=O)[O-])c1)c1ccncc1`: the percent response is 3%.

With `COc1cccc(/C(C)=N/Nc2ncc(Cl)cc2Cl)c1`, the percent response was -3%.

In the case of `O=C(O)CC(Cc1ccccc1)C(=O)Nc1ccc([N+](=O)[O-])cc1` (stereo unspecified), the percent response was -3%.

`CCOc1nnc(C)c2c(C)n(-c3cccc(Cl)c3)nc12`: the percent response was -10%.

Consider `COc1cc(-c2nnc(Cn3cc(C(F)(F)F)ccc3=O)o2)cc(OC)c1OC`, for which the percent response was 1%.

Take `COc1cccc(NC(=S)NCCCN2CCOCC2)c1`: the percent response was 6%.

As to `Cc1cccc(CN2CCC(CNC(=O)Nc3ccc(F)c(Cl)c3)CC2)c1`, the percent response was 8%.

With `CCN(CC)CCOc1ccc2c(c1)C(=NNC(=O)c1ccccn1)c1cc(OCCN(CC)CC)ccc1-2`, the percent response is 75% (active).

As for `CCCCCCCCCCOC(=O)Cn1c(COc2cccc(OC)c2)[n+](C)c2ccccc21`, the percent response is 115% (active).

With `CCOC(=O)N1CCN(CC(=O)n2c(C)c(C)c3ccccc32)CC1`, the percent response is -3%.
